# In PubChem BioAssay:
# Molecular target: Torsin-1A (Homo sapiens) (UniProt O14656)
# Test: torsin A mutant lysate binding on microarrays – cell lysate, small-molecule microarray, COS7 lysate, 635/667 nm fluorescence, primary screen (AID 1150);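 also: score pools 667 nm emission and signal to noise measuring lysate protein binding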
# Details: COS7 hTOR1A mutant lysate, 635 nm fluorescence, higher = more signal
# Torsin-1A (Homo sapiens), sequence (O14656 whole entry, looked up): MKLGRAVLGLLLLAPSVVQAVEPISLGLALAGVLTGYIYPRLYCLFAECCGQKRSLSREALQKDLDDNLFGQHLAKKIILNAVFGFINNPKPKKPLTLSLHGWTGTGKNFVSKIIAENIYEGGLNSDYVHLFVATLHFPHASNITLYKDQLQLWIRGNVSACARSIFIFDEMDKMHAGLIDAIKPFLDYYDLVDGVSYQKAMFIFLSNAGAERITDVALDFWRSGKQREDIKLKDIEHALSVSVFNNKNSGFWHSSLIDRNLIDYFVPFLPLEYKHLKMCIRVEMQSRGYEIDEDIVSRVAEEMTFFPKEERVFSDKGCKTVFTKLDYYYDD
row,Structure (SMILES),composite z-score
1,CN(C)C(=O)[C@]1(Cc2ccccc2N=[N+]=[N-])N=C(c2ccc(OCCCO)cc2)O[C@@H]1c1ccccc1,0.902
2,CCCCCC1=C2CNC(CCC)(C(=O)OC)C=C2C(C)C1=O (stereo unspecified),0.0188
3,COCCOC(=O)N1C(=O)[C@@]2(c3cc(C#CCCO)ccc31)[C@H](C(=O)N1CCc3cc(OC)c(OC)cc3C1)[C@H]1C(=O)O[C@H](c3ccccc3)[C@H](c3ccccc3)N1[C@@H]2c1ccc(O)cc1,0.538
4,O=C(NCc1ccccc1)[C@@]1(Cc2ccccc2)N=C(c2ccc(OCCCO)cc2)O[C@H]1c1ccccc1,0.918
5,CC(C)c1ccc(NN2C(C(O)c3cc(C(F)(F)F)cc(C(F)(F)F)c3)C=CC3C(=O)N(c4ccccc4)C(=O)C32)cc1 (stereo unspecified),0.843
6,CN1C(=O)[C@]2(Cc3ccccc3)N=C(c3ccc(OCCCO)cc3)O[C@@H]2c2ccccc21,0.628
7,CC(C)(C)OC(=O)CC[C@]1(C(=O)NCC(O)CO)COC(c2ccc(OCCCO)cc2)=N1 (stereo partly specified),2.65
8,CCOC(=O)C[C@H]1[C@H](OC(=O)c2cc3ccccc3oc2=O)[C@@H](NC(=O)Cc2ccc(OC)cc2)c2cc(OCCCO)ccc2N1C(=O)c1ccccc1,0.804
9,COc1ccc(CCNC(=O)[C@@]2(Sc3ccc(C)cc3)CC(=O)N(C3CCCCC3)[C@@H]2c2ccc(CO)cc2I)cc1,0.789
10,COc1ccc(C(=O)O[C@H]2CC[C@]3(C)C4=C(CCC3C2(C)C)[C@]2(C)CC[C@H]([C@H](C)CCCC(C)C)[C@@]2(C)CC4)cc1 (stereo partly specified),0.609
11,CCOC(=O)C[C@H]1[C@H](OC(=O)Cc2ccc3c(c2)OCO3)[C@@H](NC(=O)c2ccc3ccccc3c2)c2cc(OCCCO)ccc2N1C(=O)c1ccccc1,0.458
